High-throughput results from PubChem.
Most compounds without a hit are left out; they make up all but 3.3% or so of the library.
AmpC detergent – AmpC beta-lactamase inhibition with detergent present; hit rate 0.041% among 370,000; Potency, µM (highest dose often 114 µM), most hits filed as inhibitors; AmpC hydrolysis of nitrocefin, absorbance 480 nm, 0.01% Triton; P00811; further: nearly all actives have a fitted effect of over 25% in size
Target sequence (P00811 whole entry, looked up): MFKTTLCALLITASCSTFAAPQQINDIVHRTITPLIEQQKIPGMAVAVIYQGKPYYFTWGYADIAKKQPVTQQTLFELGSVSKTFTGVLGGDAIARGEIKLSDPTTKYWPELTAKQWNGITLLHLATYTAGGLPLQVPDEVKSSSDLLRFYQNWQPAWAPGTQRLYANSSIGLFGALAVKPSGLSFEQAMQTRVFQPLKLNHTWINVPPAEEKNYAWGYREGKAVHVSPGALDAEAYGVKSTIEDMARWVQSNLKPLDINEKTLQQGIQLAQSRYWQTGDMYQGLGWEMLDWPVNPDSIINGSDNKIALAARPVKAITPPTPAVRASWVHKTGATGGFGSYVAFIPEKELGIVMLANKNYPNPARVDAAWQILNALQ
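20 mM phosphate pH 7.0 + 0.01% (detergent screen) or 0.0001% Triton X-100; 5.3 nM AmpC reagent; cpd preinc 15 min RT; nitrocefin (800 uM stock) to start; A480 q20 s × 4 min; Activity was normalised to no-enzyme and no-compound control wells.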
Sm TGR inh – inhibitors of Schistosoma mansoni thioredoxin glutathione reductase; purified TGR, DTNB reduction, TNB absorbance 405 nm; Potency, µM (top dose mostly 114 µM), hits mostly inhibitors; hit rate 3% among 360,000; further: nearly all actives have a fitted effect of over 60% in size
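TGR 20 nM + NADPH 100 uM (dispensed conc.), cpd preinc 15 min RT; start with NADPH (500 uM addition) then DTNB (15 mM addition). Kinetic TNB absorbance, 405 nm filter. Four-parameter Hill fit across titration.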
AmpC inh no detg – blocks E. coli AmpC beta-lactamase in detergent-free assay | hit rate 0.52% among 330,000 | AID 485341 | P00811 | Potency, µM (doses to about 57.1 µM), hits mostly inhibitors | AmpC nitrocefin hydrolysis, absorbance 480 nm, 0.0001% Triton; further: nearly all actives have a fitted effect of over 20% in size
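AmpC (5.3 nM in the dispensed reagent) in 20 mM phosphate pH 7.0 with 0.01% (detergent screen) or 0.0001% Triton X-100 was preincubated with compounds for 15 min at room temperature. Nitrocefin was then added from an 800 uM solution, and hydrolysis was followed at 480 nm.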
Tb PYK inh – inhibitors of Trypanosoma brucei pyruvate kinase. Q57TT1. hit rate 0.12% among 410,000. Potency, µM (titrated, usually from 76.8 µM), hits mostly inhibitors. AID 624173. TbPYK enzyme, Kinase-Glo Plus ATP luminescence, 45 min; further: nearly all actives have a fitted effect of over 50% in size
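Enzyme and substrate buffer are dispensed first and compound is pin-transferred. ADP at 130 uM final then starts the reaction, which runs 45 min at room temperature. Detection reagent is added for 10 min before luminescence is imaged.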
SARS PLpro yeast – blocks SARS-CoV papain-like protease in a yeast assay. S. cerevisiae expressing SARS-CoV PLpro, growth rescue. Potency, µM (doses to about 32.9 µM), usual class: activators. hit rate 0.19% among 330,000. AID 485353; calls by dose curve; further: nearly all actives have a fitted effect of over 55% in size
RE007 growth inh – less growth of the S. pombe RE007 Vpr strain | S. pombe RE007 Vpr strain, BacTiter-Glo ATP luminescence, 24 h | Potency, µM (doses to about 92.2 µM), actives largely listed as inhibitors | hit rate 0.21% among 360,000; active means well fitted falling curve with a large enough effect; inconclusive means small, poorly fitted or top-dose-only effect; inactive means no such curve, though single readings can be large or run the other way; further: nearly all actives have a fitted effect of over 50% in size
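Fission yeast strain RE007, carrying one chromosomally integrated HIV-1 vpr copy, was seeded at OD 0.01 in PMG+AL medium with 23 nL pinned compound. After 24 h at 30 °C and 99% humidity, viability was read by BacTiter-Glo luminescence.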
Hits are given with their value; n = inactive; u = inconclusive; x = no result given; ! = not confirmed by another sample; [ ] = another dose, or the depositor's remark. Unless noted, the call rests on the fitted dose curve; in most records, active means well fitted curve in the direction sought with a large enough effect; inconclusive means small, poorly fitted or top-dose-only effect, or another doubt; inactive means no such curve, though single readings can be large; an effect the other way counts as inactive or inconclusive.

SMILES	AmpC detergent	Sm TGR inh	AmpC inh no detg	Tb PYK inh	SARS PLpro yeast	RE007 growth inh
CCCn1nc2cc(C(=O)NC3CCc4ccccc43)ccc2c1OCC (stereo not given)	n	n	0.28µM	n	n	n
COc1ccc(NC(=O)CSc2nnc(NC(=O)NC3CCCCC3)s2)cc1OC	n	n	x	n	x	x
Cc1ccc(NC(=O)CSc2nc3c(c(=O)[nH]2)CN(Cc2ccccc2)CC3)cc1Cl	n	n	x	n	x	x
O=C(c1ccccc1)n1nnc2ccccc21	n	15.8µM	x	n	x	n
CCCCC(=O)Nc1ccc2c(c1)nc1n2CCN(CCOC)C1	n	n	n	n	n	n
COc1ccc(S(=O)(=O)N2CCCN(CC(=O)Nc3ccccc3F)CC2)cc1	n	n	n	n	n	n
Cc1ccc(CN2CCC(Oc3cccc(C(=O)NCc4cccnc4)c3)CC2)o1	n	32µM	n	n	n	n
Cc1nc2cc(-c3ccccc3)nn2c(C)c1CCC(=O)NCCc1ccccc1	n	n	x	n	x	x
CC(C)(CC(=O)NCc1ccc(Cl)cc1Cl)CC1=NS(=O)(=O)c2ccccc2N1	n	n	x	n	x	x
CC(C)OC(=O)OCOP(=O)(CO[C@H](C)Cn1cnc2c(N)ncnc21)OCOC(=O)OC(C)C	x	x	x	n	x	x
CC(Nc1ccc(-c2nc(-c3ccncc3)no2)cc1[N+](=O)[O-])c1ccccc1 (stereo not given)	n	n	x	n	x	x
CCCS(=O)(=O)c1nc(S(=O)(=O)c2ccc(C)cc2)c(NC(C)c2ccccc2)s1 (stereo not given)	n	5µM	x	n	x	x
S=c1[nH]nc([C@@H]2C[C@H]2c2ccccc2)n1-c1ccccc1Cl	n	n	n	5µM	n	n
CC(C(=O)O)c1ccc(/C=C2\CCCCC2=O)cc1 (stereo not given)	x	x	x	n	x	x
COCc1nc2ccccc2n1CCOc1cccc(C)c1	n	n	x	n	x	x
C=CCNC(=S)NNC(=O)c1ccco1	n	x	n	n	n	n
COc1ccc(C(=O)N/C(=C/c2ccco2)C(=O)N2CCCCCC2)cc1	n	45µM	n	n	n	n
CC(=O)c1cc(-c2ccccc2)n(CC(=O)Nc2cccc(C)c2)c1C	u	n	14µM	n	n	n
Clc1ccc(CSc2nnc(/C=C/c3ccccc3)o2)cc1	n	n	0.16µM	n	n	n
O=C(/C=C/c1ccco1)NC1CCCC1	n	4.47µM	n	n	n	n
Cc1ccc(CS(=O)(=O)c2ncc(Cl)c(C(=O)Nc3nc4ccc(F)cc4s3)n2)cc1	n	n	x	n	x	x
O=C(CCl)NCCCN(C(=O)C(Cl)Cl)c1ccc([N+](=O)[O-])cc1	u	28µM	n	n	n	n
CC1(C)Cc2c(c(-c3ccco3)nc3sc4c(NCCCO)ncnc4c23)CO1	n	2µM	n	u	n	n
COC(=O)C1=C(C)N(Cc2ccco2)C(=O)N[C@H]1c1ccc(Br)cc1	u	35µM	n	x	n	x
CCOc1ccccc1NC(=O)CC1(CC(=O)N2CCOCC2)CCCC1	n	39.8µM	n	n	n	n
SMILES	AmpC detergent	Sm TGR inh	AmpC inh no detg	Tb PYK inh	SARS PLpro yeast	RE007 growth inh
CCOC(=O)C1(C)/C(=N/Nc2ccc(Cl)cc2)C(=O)C(=O)N1c1ccccc1 (stereo not given)	n	50µM	n	n	n	n
COC(=O)CCS(=O)(=O)c1nc(-c2ccccc2)cc(C(F)(F)F)n1	u	8.9µM	n	n	n	n
CCCCNC(=S)Nc1cccc(S(=O)(=O)NC2=NCCC2)c1	n	40µM	n	n	n	n
CC(C(=O)Nc1ccccc1)c1ccc(-c2ccccc2)c(F)c1 (stereo not given)	u	n	11µM	n	n	n
CCN(c1ccc(NC(=O)c2cccc(S(=O)(=O)N3CCN(C)CC3)c2)cc1)C(C)C	n	8.91µM	n	n	n	n
Cc1cc(C)c(S(=O)(=O)/N=C2\C=C(NS(=O)(=O)c3ccccc3)C(=O)c3ccccc32)c(C)c1	n	n	n	n	n	n
Cc1ncc(CO)c2c1Oc1nc(-c3ccc(Cl)cc3)nc(SCC(=O)N3CCCCC3)c1C2	n	40µM	x	n	x	x
Cn1cncc1C#Cc1ccc2cc(CCO)oc(=O)c2c1	n	11µM	n	n	n	n
O=C(CCO)c1ccc(O)cc1	n	18µM	n	n	n	n
O=C(CSc1oc(-c2ccco2)nc1S(=O)(=O)c1ccc(F)cc1)NCC1CCCO1 (stereo not given)	n	n	n	n	n	n
COc1cc(/C=C/C(=O)O)ccc1OS(=O)(=O)c1cc(C)ccc1C	n	n	n	n	n	n
COc1ccccc1-c1nc2c(c(SCC(=O)N3CCCCC3)n1)Cc1c(CO)cnc(C)c1O2	n	u	n	n	n	n
O=C(NN=Cc1ccc(F)cc1)c1cccc(S(=O)(=O)N2CCCC2)c1	x	x	n	n	n	n
Cc1ccc(-c2cnc(NCc3c(F)cccc3Cl)n2C)cc1	n	n	x	n	x	x
CNC(=O)C1CCC(Cn2c(=O)c3sccc3n(CC(=O)Nc3cc(F)ccc3F)c2=O)CC1 (stereo not given)	n	n	x	n	x	x
O=C(COC(=O)c1cccc(S(=O)(=O)N2CCc3ccccc32)c1)NCc1ccco1	n	n	n	n	n	n
CN(C)CC/C=C1/c2ccccc2Sc2c(O)cc(Cl)cc21	n	n	n	n	n	n
O=c1c2ccccc2nc(/C=C/c2ccc([N+](=O)[O-])o2)n1CCCO	n	18µM	n	n	n	u
CCCOc1ccc(C(O)(CCC)CCN2CCCCC2)cc1 (stereo not given)	u	32µM	n	n	n	n
O=C(CCCn1c(=O)c2cccn2c2cccnc21)Nc1ccccc1Br	n	n	x	n	x	x
Cc1ccc(NC(=O)C(=O)NCC(c2cccnc2)N2CCc3ccccc32)cc1Cl (stereo not given)	n	n	x	n	x	x
CCOC(=O)CNCCC(=O)c1ccc(Br)cc1	n	u	n	n	n	35µM
COc1ccc(CCC(=O)NCc2ccc3c(c2)CCN3C(=O)c2ccc(C)cc2)cc1	n	n	x	n	x	x
CN(Cc1cc(Cl)cc(Cl)c1O)Cc1c(O)ccc2ccccc12	x	x	x	n	x	u
O=C1CC(c2ccc(F)cc2)CC2=C1C(c1ccc([N+](=O)[O-])o1)Nc1ccccc1N2 (stereo not given)	n	16µM	n	n	n	n
COC(=O)C1(C(F)(F)F)N=C2Sc3ccccc3N2C(N2CCOCC2)=N1 (stereo not given)	n	n	0.32µM	n	n	n
